Where “and” joins values, the source holds several entries; their conditions need not be identical. Equal values may be shown once. Records with an inconclusive call do not appear. Some structures have more than one record in an assay (separate samples or runs), and their calls can disagree. Calls of active or inactive are those of the source. Calls follow the shape of the dose curve; as a rule, active = well fitted curve in the direction sought with a large enough effect in the repeat runs; inconclusive = weak or mixed curves; inactive = no such curve, though single readings can be large; an effect the other way counts as inactive or inconclusive.
How the values were obtained:
[1] = qHTS RealTime-Glo MT Cell Viability Assay in HEK293 cells - 0 hour (AID 1224880); also: top concentration of the series differs between compounds; nearly all actives have a fitted effect of over 45% in size
Outline: (§1)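 HEK293 cells mixed with RealTime-Glo reagents (NanoLuc plus cell-permeant prosubstrate) at 600 cells/well, preincubated 5 h at 37 C/5% CO2, then given 23 nL compound in DMSO. Nonlytic luminescence from viable cells was read at 0, 8, 16, 24, 32 and 40 h.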

[2] = A CellTox Green Cytotoxicity Assay to monitor cytotoxicity in HEK293 cells - 32 hour (AID 1224881); also: nearly all actives have a fitted effect of over 40% in size; also: potency is read from the fitted curve at half-maximal effect
Outline: (§2)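 HEK293 cells premixed with CellTox Green dye were seeded at 600 cells/well and left 5 h at 37 C/5% CO2 before pin transfer of 23 nL compound in DMSO. Fluorescence from dye bound to dead-cell DNA was read during 40 h treatment.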

[3] = A CellTox Green Cytotoxicity Assay to monitor cytotoxicity in HepG2 cells - 0 hour (AID 1224882); also: nearly all actives have a fitted effect of over 35% in size
Outline: (§3)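 HepG2 cells were seeded together with the CellTox Green dye at 600 cells/well, left 5 h at 37 C/5% CO2, then given compounds in DMSO. Fluorescence from dye bound to dead-cell DNA was read repeatedly over 40 h of treatment at 37 C.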

[4] = A CellTox Green Cytotoxicity Assay to monitor cytotoxicity in HepG2 cells - 32 hour (AID 1224883); also: nearly all actives have a fitted effect of over 50% in size; also: potency is read from the fitted curve at half-maximal effect
Outline: as §3

[5] = A CellTox Green Cytotoxicity Assay to monitor cytotoxicity in HEK293 cells - 8 hour (AID 1224884); also: nearly all actives have a fitted effect of over 35% in size
Outline: as §2

[6] = qHTS RealTime-Glo MT Cell Viability Assay in HepG2 cells - 16 hour (AID 1224885); also: nearly all actives have a fitted effect of over 50% in size; also: potency is read from the fitted curve at half-maximal effect
Outline: (§4)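 Cells + NanoLuc/prosubstrate dispensed (600 cells/well) → 5 h at 37 C/5% CO2 → compounds in DMSO transferred → 40 h incubation at 37 C, luminescence read at 0, 8, 16, 24, 32, 40 h.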

[7] = qHTS RealTime-Glo MT Cell Viability Assay in HEK293 cells - 24 hour (AID 1224886); also: nearly all actives have a fitted effect of over 50% in size; also: potency is read from the fitted curve at half-maximal effect; as to activity change, negative = cytotoxicity: top concentration of the series differs between compounds
Outline: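 Tox21 10K qHTS, HEK293, 600 cells/well, RealTime-Glo reagent co-dispensed with cells; 5 h preincubation, compound by pintool, 37 C, luminescence at 0–40 h.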

[8] = qHTS RealTime-Glo MT Cell Viability Assay in HEK293 cells - 8 hour (AID 1224887); also: nearly all actives have a fitted effect of over 50% in size; also: potency is read from the fitted curve at half-maximal effect; as to activity change, negative = cytotoxicity: top concentration of the series differs between compounds
Outline: as §1

[9] = A CellTox Green Cytotoxicity Assay to monitor cytotoxicity in HEK293 cells - 16 hour (AID 1224888); also: nearly all actives have a fitted effect of over 35% in size
Outline: as §2

[10] = qHTS RealTime-Glo MT Cell Viability Assay in HepG2 cells - 0 hour (AID 1224889); also: nearly all actives have a fitted effect of over 50% in size
Outline: as §4
% is scaled to controls: 0 for no effect and ±100 for the full control effect.

CCC(C)(NC(=O)c1cc(Cl)c(C)c(Cl)c1)C(=O)CCl (centres undefined)
inactive: Potency [1] | Potency [3] | Potency [5] | Potency [9] | Potency [10]
active: Potency [2] 43.9 µM | Potency [4] 49.3 µM | Potency [6] 49.3 µM | Potency [7] 24.7 µM | Potency [8] 27.7 µM

COP(=S)(OC)Oc1cc(Cl)c(I)cc1Cl
inactive: Potency [1] | Potency [2] | Potency [3] | Potency [4] | Potency [5] | Potency [6] | Potency [7] | Potency [8] | Potency [9] | Potency [10]

CCCCN(N=O)C(=N)N[N+](=O)[O-]
inactive: Potency [1] | Potency [2] | Potency [3] | Potency [4] | Potency [5] | Potency [6] | Potency [7] | Potency [8] | Potency [9] | Potency [10]

CCn1cc[n+](C)c1
inactive and 1.75 µM (active): Potency [7]
inactive: Potency [1] | Potency [2] | Potency [3] | Potency [4] | Potency [5] | Potency [6] | Potency [8] | Potency [9] | Potency [10]

C=CC(=O)OCC(C)O (centres undefined)
inactive: Potency [1] | Potency [2] | Potency [3] | Potency [4] | Potency [5] | Potency [6] | Potency [7] | Potency [8] | Potency [9] | Potency [10]

C[N+](C)(C)CCCl
inactive: Potency [1] | Potency [2] | Potency [3] | Potency [4] | Potency [5] | Potency [6] | Potency [7] | Potency [8] | Potency [9] | Potency [10]

CCOP(O)OCC
inactive: Potency [1] | Potency [2] | Potency [3] | Potency [4] | Potency [5] | Potency [6] | Potency [7] | Potency [8] | Potency [9] | Potency [10]

Cc1ccc(-c2c(Cl)nc(C#N)n2S(=O)(=O)N(C)C)cc1
inactive: Potency [1] | Potency [2] | Potency [3] | Potency [4] | Potency [5] | Potency [6] | Potency [7] | Potency [8] | Potency [9]

O=C(O)COc1ccc(Cl)cc1
inactive: Potency [1] | Potency [2] | Potency [3] | Potency [4] | Potency [5] | Potency [6] | Potency [7] | Potency [8] | Potency [9] | Potency [10]

COc1cc(CC(C)N)cc2c1OCO2 (centres undefined)
inactive: Potency [1] | Potency [2] | Potency [3] | Potency [4] | Potency [5] | Potency [6] | Potency [7] | Potency [8] | Potency [9] | Potency [10]

c1ccc(CN2CCNCC2)cc1
inactive: Potency [1] | Potency [2] | Potency [3] | Potency [4] | Potency [5] | Potency [6] | Potency [7] | Potency [8] | Potency [9] | Potency [10]

O=C1C(Cl)C(CCl)CN1c1cccc(C(F)(F)F)c1 (centres undefined)
inactive: Potency [1] | Potency [2] | Potency [3] | Potency [4] | Potency [5] | Potency [6] | Potency [9] | Potency [10]
active: Potency [7] 24.5 µM | Potency [8] 24.5 µM

C=CC(=O)OC
inactive: Potency [1] | Potency [2] | Potency [3] | Potency [4] | Potency [5] | Potency [6] | Potency [7] | Potency [8] | Potency [9] | Potency [10]

CCCCCCCCCC(=O)O[C@H]1CC[C@H]2[C@@H]3CCC4=CC(=O)CC[C@@H]4[C@H]3CC[C@]12C
inactive: Potency [1] | Potency [2] | Potency [3] | Potency [4] | Potency [5] | Potency [6] | Potency [7] | Potency [8] | Potency [9] | Potency [10]

ClCCCCBr
inactive: Potency [1] | Potency [2] | Potency [3] | Potency [4] | Potency [5] | Potency [6] | Potency [7] | Potency [8] | Potency [9] | Potency [10]

COc1c(C(C)(C)C)cc([N+](=O)[O-])c(C)c1[N+](=O)[O-]
inactive: Potency [1] | Potency [2] | Potency [3] | Potency [4] | Potency [5] | Potency [6] | Potency [7] | Potency [8] | Potency [9] | Potency [10]

CCBr
inactive: Potency [1] | Potency [2] | Potency [3] | Potency [4] | Potency [5] | Potency [6] | Potency [7] | Potency [8] | Potency [9] | Potency [10]

CCO[C@H]1O[C@@H]2OC3(C)CC[C@H]4[C@H](C)CC[C@@H]([C@H]1C)[C@@]24OO3
inactive: Potency [1] | Potency [2] | Potency [3] | Potency [4] | Potency [5] | Potency [6] | Potency [7] | Potency [8] | Potency [9] | Potency [10]

Cc1ccc2ccccc2c1
inactive: Potency [1] | Potency [2] | Potency [3] | Potency [4] | Potency [5] | Potency [6] | Potency [7] | Potency [8] | Potency [9] | Potency [10]

ClC=C(Cl)Cl
inactive: Potency [1] | Potency [2] | Potency [3] | Potency [4] | Potency [5] | Potency [6] | Potency [7] | Potency [8] | Potency [9] | Potency [10]

Brc1ccc(Oc2ccccc2)cc1
inactive: Potency [1] | Potency [3] | Potency [4] | Potency [5] | Potency [6] | Potency [7] | Potency [8] | Potency [9] | Potency [10]
active: Potency [2] 50.2 µM and 21.9 µM

O=Cc1ccc2c(c1)OCO2
inactive: Potency [1] | Potency [2] | Potency [3] | Potency [4] | Potency [5] | Potency [6] | Potency [7] | Potency [8] | Potency [9] | Potency [10]

NCC(CC(=O)O)c1ccc(Cl)cc1 (centres undefined)
inactive: activity change, negative = cytotoxicity [1] -1.28% [at 0.29 µM] | cytotoxicity increase [2] -17.2% [at 0.29 µM] | cytotoxicity [3] 0.813% [at 0.29 µM] | cytotoxicity increase [4] -7.65% [at 0.29 µM] | cytotoxicity increase [5] -12.5% [at 0.29 µM] | activity change, negative = cytotoxic [6] -0.45% [at 0.29 µM] | activity change, negative = cytotoxicity [7] 4.3% [at 0.29 µM] | activity change, negative = cytotoxicity [8] 1.53% [at 0.29 µM] | activity change [9] -9.31% [at 0.29 µM, stronger effect = higher value] | activity change, negative = cytotoxicity [10] -4.46% [at 0.29 µM]

N#Cc1ccc(Cl)cc1
inactive: Potency [1] | Potency [2] | Potency [3] | Potency [4] | Potency [5] | Potency [6] | Potency [7] | Potency [8] | Potency [9] | Potency [10]

— PubChem BioAssay (Tox21)
